For one sequence, binding signal results are on record in paper PMC7862700, “An all-to-all approach to the identification of sequence-specific readers for epigenetic DNA modifications on cytosine”.

Holding throughout (experiment): DAPPL (digital affinity profiling via proximity ligation, sequencing); 10 mM Tris-HCl pH 7.5, 50 mM NaCl, 1 mM DTT, 4% glycerol, room temperature, 30 min; GST-TFs on glutathione beads, 16-mer random dsDNA library, 0.1% formaldehyde crosslink after washing; high values mean tight binding
What all share (conditions): protein: recombinant; tags: N-terminal GST; dsDNA, one strand shown

One experiment deals with T1, FLI1 (Homo sapiens, UniProt Q01543 1-452).
T1 sequence: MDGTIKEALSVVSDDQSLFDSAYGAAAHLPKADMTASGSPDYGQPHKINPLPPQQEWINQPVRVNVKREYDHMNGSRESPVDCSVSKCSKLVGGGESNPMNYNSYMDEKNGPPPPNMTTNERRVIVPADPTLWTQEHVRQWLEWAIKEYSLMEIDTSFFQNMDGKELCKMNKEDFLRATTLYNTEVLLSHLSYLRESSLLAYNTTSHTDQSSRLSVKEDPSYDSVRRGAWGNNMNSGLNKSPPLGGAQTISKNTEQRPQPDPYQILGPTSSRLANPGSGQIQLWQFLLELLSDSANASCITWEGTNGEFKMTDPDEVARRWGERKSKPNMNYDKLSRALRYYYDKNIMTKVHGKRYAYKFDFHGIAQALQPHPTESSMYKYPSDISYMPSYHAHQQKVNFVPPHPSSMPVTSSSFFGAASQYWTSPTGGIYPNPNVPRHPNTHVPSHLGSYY
Put shortly: (§1)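 Pools were built from human transcription factors expressed in yeast as GST fusions, captured on glutathione beads and DNA-barcoded, along with a tag-only sample. Incubation with 200 nmole of a 16-mer random double-stranded DNA library lasted 30 min at room temperature in Tris/NaCl/DTT/glycerol buffer, and was followed by washing, 0.1% formaldehyde crosslinking, proximity ligation, PCR amplification and Illumina NextSeq500 sequencing. Binding signal is the quotient of each hexamer's read frequency for a factor and its frequency for the tag-only sample.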

The next experiment deals with T2, ELK1 (Homo sapiens, UniProt P19419 1-428).
T2 sequence: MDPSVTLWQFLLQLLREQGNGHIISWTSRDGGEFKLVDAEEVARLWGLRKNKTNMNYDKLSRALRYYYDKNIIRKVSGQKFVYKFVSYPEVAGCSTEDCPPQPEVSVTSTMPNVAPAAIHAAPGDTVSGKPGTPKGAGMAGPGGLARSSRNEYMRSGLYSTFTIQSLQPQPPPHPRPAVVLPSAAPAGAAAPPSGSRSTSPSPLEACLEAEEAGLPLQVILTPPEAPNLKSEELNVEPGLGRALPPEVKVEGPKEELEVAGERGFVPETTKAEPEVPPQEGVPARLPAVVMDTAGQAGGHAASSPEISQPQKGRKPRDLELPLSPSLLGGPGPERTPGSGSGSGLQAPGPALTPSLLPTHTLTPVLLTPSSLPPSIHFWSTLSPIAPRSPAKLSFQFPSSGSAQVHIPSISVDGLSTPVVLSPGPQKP
The essentials: as §1

The target in the next experiment is T3, GABPA (Homo sapiens, UniProt Q06546 1-454).
T3 sequence: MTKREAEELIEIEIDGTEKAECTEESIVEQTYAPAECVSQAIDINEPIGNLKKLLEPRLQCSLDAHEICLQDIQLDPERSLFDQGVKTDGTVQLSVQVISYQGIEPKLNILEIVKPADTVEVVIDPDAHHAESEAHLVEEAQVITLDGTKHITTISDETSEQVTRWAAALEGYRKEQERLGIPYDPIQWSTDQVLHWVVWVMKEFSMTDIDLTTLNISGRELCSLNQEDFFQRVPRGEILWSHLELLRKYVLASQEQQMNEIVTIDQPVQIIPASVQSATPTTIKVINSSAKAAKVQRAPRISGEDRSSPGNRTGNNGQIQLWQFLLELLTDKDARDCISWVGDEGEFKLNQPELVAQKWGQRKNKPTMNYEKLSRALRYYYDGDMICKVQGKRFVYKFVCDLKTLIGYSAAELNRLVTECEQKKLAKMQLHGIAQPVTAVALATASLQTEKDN
Put shortly:
as §1

The target of another experiment is T4, ERG (Homo sapiens, UniProt P11308 1-479).
T4 sequence: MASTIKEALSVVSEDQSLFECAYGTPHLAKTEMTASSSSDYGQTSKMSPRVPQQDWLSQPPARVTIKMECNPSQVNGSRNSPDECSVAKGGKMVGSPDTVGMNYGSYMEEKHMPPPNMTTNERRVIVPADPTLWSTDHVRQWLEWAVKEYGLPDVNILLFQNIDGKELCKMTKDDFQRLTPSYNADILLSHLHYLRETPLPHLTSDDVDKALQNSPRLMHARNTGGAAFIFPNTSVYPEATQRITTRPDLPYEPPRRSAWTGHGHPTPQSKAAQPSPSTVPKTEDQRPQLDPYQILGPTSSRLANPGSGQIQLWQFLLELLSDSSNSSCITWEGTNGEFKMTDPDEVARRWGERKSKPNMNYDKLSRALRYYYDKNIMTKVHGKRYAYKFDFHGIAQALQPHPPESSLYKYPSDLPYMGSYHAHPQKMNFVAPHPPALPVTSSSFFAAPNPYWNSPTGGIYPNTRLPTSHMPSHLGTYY
Put shortly:
as §1

Another experiment deals with ELF1 (Homo sapiens, UniProt P32519 1-619). The essentials: as §1
Chain of ELF1 (P32519 whole entry): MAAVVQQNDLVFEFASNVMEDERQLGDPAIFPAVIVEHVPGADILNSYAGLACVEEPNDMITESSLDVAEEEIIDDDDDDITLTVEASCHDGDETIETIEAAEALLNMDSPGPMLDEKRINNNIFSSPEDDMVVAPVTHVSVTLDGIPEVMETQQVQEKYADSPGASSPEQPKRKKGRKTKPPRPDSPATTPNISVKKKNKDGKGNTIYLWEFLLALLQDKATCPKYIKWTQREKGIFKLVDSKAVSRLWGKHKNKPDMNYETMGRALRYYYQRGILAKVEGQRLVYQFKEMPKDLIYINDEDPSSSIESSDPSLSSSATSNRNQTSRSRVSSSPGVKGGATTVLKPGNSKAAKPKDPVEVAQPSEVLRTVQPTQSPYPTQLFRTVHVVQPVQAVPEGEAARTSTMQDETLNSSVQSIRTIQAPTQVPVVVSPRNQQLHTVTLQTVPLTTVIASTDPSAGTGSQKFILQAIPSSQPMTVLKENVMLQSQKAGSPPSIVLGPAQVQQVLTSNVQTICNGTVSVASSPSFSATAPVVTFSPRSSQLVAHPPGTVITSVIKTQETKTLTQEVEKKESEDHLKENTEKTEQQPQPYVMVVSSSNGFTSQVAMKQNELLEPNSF
The target of the next experiment is T5, EHF (Homo sapiens, UniProt Q9NZC4 1-300).
T5 sequence: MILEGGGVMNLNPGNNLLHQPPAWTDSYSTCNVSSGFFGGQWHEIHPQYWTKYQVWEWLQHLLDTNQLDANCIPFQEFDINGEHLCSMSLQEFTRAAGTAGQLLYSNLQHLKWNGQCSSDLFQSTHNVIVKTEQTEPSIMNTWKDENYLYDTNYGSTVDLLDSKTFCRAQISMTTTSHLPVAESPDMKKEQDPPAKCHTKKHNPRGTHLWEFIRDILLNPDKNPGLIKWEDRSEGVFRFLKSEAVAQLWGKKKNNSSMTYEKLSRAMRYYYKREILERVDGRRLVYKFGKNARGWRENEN
The essentials: as §1

Another experiment deals with SPI1 (Homo sapiens, UniProt P17947 1-270). Put shortly: as §1
The target in a further experiment is SPIB (Homo sapiens, UniProt Q01892 1-262). The essentials: as §1
Chain of SPIB (Q01892 whole entry): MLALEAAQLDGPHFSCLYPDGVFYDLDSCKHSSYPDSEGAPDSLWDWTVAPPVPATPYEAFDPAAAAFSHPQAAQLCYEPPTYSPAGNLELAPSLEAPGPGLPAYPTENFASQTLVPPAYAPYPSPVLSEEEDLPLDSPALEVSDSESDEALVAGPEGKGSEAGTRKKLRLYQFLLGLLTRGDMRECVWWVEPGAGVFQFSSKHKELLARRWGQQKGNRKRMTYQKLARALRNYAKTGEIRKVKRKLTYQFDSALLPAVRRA
The target in a further experiment is T6, ELK3 (Homo sapiens, UniProt P41970 1-407).
T6 sequence: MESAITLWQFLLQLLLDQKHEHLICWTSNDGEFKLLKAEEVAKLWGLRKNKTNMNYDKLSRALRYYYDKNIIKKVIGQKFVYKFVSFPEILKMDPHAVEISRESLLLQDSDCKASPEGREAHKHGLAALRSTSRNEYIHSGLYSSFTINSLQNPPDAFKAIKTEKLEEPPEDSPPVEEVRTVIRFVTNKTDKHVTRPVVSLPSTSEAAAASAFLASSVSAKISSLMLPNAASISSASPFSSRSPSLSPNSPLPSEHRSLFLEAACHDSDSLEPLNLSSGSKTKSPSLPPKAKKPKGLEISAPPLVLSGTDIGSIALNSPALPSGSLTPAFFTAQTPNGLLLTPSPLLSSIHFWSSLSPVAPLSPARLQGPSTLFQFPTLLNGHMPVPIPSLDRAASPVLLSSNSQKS
Put shortly: as §1

The target of a further experiment is T7, FEV (Homo sapiens, UniProt Q99581 1-238).
T7 sequence: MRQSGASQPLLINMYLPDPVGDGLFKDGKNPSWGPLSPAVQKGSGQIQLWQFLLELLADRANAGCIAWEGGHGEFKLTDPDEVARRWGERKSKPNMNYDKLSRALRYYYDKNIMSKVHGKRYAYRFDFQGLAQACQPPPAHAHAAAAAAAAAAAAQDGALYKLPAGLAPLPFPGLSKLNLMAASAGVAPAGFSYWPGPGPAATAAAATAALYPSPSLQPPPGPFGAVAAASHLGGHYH
Put shortly: as §1

A further experiment concerns the target ETV5 (Homo sapiens, UniProt P41161 1-510). Put shortly: as §1
A further experiment deals with ELF4 (Homo sapiens, UniProt Q99607 1-663). The essentials: as §1
Chain of ELF4 (Q99607 whole entry): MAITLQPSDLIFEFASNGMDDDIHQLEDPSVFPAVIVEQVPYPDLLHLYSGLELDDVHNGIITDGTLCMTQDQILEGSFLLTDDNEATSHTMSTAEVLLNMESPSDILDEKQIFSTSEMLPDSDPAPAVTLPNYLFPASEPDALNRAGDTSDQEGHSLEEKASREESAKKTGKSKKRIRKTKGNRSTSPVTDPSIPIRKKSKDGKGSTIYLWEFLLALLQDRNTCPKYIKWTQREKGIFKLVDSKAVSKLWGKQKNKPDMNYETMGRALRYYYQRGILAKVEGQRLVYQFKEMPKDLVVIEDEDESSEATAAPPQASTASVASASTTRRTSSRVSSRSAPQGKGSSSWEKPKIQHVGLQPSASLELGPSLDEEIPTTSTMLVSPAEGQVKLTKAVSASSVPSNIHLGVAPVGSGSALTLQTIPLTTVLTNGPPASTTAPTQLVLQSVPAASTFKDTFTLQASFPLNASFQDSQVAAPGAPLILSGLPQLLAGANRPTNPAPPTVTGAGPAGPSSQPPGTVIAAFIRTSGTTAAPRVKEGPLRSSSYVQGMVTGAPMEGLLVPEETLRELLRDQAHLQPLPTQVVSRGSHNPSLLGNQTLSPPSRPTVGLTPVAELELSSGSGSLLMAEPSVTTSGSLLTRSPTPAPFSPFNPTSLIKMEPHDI
A further experiment addresses ETV1 (Homo sapiens, UniProt P50549 1-477). Put shortly:
as §1

Another experiment addresses T8, ERF (Homo sapiens, UniProt P50548 1-548).
T8 sequence: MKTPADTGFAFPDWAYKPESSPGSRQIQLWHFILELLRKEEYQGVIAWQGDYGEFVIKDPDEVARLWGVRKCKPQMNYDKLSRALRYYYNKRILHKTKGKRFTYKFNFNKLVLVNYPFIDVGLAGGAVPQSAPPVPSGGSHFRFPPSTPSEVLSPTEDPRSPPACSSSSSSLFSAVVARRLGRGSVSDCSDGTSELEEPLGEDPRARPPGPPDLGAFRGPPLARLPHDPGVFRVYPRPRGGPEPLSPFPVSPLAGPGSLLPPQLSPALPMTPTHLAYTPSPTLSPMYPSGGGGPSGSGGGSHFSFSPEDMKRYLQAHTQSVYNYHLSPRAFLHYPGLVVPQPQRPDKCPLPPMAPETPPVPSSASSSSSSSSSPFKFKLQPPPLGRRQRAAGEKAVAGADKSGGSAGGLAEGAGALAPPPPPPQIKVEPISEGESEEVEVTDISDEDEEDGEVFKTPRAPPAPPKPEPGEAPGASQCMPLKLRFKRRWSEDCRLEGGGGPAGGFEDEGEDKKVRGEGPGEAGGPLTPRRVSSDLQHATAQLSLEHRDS
The essentials: as §1

The next experiment addresses T9, ETV3L (Homo sapiens, UniProt Q6ZN32 1-361).
T9 sequence: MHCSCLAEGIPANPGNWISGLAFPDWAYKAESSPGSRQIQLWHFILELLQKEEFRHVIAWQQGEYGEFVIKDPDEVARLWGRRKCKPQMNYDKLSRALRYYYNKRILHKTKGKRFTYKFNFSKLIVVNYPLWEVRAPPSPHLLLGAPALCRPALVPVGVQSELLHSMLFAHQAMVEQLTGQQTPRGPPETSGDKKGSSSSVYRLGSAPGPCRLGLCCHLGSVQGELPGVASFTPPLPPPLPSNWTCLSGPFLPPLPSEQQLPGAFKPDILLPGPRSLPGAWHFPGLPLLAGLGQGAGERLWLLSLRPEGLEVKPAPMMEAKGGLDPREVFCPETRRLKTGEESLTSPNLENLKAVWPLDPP
Put shortly:
as §1

For another experiment, the target named is T10, ETS2 (Homo sapiens, UniProt P15036 1-469).
T10 sequence: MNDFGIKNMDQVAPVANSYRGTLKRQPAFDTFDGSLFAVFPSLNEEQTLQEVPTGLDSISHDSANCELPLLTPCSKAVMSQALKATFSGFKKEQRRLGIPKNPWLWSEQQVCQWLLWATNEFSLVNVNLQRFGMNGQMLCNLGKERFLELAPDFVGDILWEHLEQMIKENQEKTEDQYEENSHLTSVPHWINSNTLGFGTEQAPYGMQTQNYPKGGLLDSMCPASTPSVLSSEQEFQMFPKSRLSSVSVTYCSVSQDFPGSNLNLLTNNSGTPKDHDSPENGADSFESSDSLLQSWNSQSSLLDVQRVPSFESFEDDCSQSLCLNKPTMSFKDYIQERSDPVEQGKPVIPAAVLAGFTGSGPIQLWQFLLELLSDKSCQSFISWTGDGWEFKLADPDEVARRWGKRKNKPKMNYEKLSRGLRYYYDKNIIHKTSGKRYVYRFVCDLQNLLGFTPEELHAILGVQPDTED
Put shortly: as §1

Another experiment has as its target T11, ELF5 (Homo sapiens, UniProt Q9UKW6-2 1-255).
T11 sequence: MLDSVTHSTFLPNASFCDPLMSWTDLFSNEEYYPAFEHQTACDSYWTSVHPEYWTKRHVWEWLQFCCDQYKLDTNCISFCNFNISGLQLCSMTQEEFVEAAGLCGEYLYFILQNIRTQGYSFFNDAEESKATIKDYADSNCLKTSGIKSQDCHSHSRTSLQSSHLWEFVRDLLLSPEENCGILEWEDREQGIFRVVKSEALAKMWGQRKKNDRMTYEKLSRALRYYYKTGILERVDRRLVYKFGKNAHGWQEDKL
The essentials: as §1

The next experiment addresses T12, ETV3 (Homo sapiens, UniProt P41162-2 1-143).
T12 sequence: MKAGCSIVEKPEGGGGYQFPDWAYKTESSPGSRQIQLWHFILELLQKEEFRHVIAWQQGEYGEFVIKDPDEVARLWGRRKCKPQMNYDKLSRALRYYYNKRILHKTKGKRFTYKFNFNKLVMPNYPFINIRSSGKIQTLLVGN
Put shortly:
as §1

The target in another experiment is ETV6 (Homo sapiens, UniProt P41212 1-452). Put shortly:
as §1

Chain of ETV1 (P50549 whole entry): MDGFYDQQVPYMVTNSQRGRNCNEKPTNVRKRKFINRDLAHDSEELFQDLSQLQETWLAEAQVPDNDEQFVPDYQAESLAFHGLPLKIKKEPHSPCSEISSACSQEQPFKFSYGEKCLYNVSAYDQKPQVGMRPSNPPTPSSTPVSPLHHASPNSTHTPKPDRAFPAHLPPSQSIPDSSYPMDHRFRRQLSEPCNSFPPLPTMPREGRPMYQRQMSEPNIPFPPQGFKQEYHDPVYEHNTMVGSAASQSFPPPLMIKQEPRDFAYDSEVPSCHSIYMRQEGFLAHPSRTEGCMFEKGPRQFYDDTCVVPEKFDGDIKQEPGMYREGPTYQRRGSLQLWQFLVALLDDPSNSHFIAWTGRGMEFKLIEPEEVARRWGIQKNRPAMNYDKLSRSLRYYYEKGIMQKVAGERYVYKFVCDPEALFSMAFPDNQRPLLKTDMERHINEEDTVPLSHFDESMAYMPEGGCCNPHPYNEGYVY
Chain of ETV6 (P41212 whole entry): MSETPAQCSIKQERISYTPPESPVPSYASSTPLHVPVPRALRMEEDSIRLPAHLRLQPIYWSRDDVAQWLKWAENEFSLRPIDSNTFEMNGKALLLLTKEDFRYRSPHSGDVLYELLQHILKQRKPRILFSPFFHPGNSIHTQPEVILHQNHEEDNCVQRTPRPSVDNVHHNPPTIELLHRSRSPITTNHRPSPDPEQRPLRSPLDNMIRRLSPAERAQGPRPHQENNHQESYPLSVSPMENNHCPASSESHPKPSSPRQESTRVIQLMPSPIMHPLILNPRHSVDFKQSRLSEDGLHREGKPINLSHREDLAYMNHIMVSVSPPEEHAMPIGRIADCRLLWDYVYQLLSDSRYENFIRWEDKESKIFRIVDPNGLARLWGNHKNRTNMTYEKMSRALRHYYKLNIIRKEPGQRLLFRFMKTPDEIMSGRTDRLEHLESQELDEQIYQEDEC
Chain of ETV5 (P41161 whole entry): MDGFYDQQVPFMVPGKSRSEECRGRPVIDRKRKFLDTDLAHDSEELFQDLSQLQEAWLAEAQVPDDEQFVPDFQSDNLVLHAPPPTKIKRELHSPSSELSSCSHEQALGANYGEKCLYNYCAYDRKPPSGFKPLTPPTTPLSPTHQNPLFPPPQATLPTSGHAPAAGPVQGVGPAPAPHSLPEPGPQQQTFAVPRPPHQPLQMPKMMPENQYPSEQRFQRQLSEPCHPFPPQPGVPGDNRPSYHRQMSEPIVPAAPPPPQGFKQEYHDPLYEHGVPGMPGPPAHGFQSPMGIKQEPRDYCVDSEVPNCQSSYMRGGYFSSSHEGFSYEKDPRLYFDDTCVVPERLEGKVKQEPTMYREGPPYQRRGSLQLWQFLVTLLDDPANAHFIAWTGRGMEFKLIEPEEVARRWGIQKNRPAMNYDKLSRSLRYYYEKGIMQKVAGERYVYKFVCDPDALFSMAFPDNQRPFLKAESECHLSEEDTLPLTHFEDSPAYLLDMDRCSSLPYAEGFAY

Take GCCTGC: the binding signal was 1.03 fold enrichment (6-mer frequency, TF over GST control) with FLI1; 1.13 fold enrichment (6-mer frequency, TF over GST control) in the experiment with ELK1; 1.07 fold enrichment (6-mer frequency, TF over GST control) with GABPA; 1.03 fold enrichment (6-mer frequency, TF over GST control) with ERG; 1.13 fold enrichment (6-mer frequency, TF over GST control) in the experiment with ELF1; 1.19 fold enrichment (6-mer frequency, TF over GST control) with EHF. The binding signal with SPI1 was 1.06 fold enrichment (6-mer frequency, TF over GST control); in the experiment with SPIB, 1.18 fold enrichment (6-mer frequency, TF over GST control); with ELK3 it was 1.08 fold enrichment (6-mer frequency, TF over GST control); with FEV it was 1.11 fold enrichment (6-mer frequency, TF over GST control); with ETV5, 1.05 fold enrichment (6-mer frequency, TF over GST control); in the experiment with ELF4 it was 1.06 fold enrichment (6-mer frequency, TF over GST control). For the same sequence, the binding signal is 1.18 fold enrichment (6-mer frequency, TF over GST control) with ETV1; 1.05 fold enrichment (6-mer frequency, TF over GST control) with ERF; 1.17 fold enrichment (6-mer frequency, TF over GST control) with ETV3L; 1.05 fold enrichment (6-mer frequency, TF over GST control) in the experiment with ETS2; 1.09 fold enrichment (6-mer frequency, TF over GST control) with ELF5; 1.03 fold enrichment (6-mer frequency, TF over GST control) with ETV3. Further, in the experiment with ETV6, the binding signal is 1.05 fold enrichment (6-mer frequency, TF over GST control).
